In the library only some 2.8% were active in any assay of this set; here they are far more common.
PG9 binder – binds the HIV-1 gp120 antibody PG9; TR-FRET gp120-PG9 antibody binding; inhibition, % at 6.7 µM; 360,000 tested, 0.43% active; in the data active = inhibition above about 8.5%
GASC-1 inh – blocks human GASC-1 demethylase activity; Q9H3R0; GST-JMJD2C(1-420) H3K9me3 demethylation, DELFIA europium; inhibition, % at 2.35 µM; 330,000 tested, 0.069% active; AID 2099;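 active = more than half of a compound's replicate wells show inhibition beyond 50%, single wells judged on their own value; inconclusive = some, but no more than half, of replicates pass 50% inhibition; inactive = no replicate passes 50% inhibition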;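 note: signal counts dimethyl H3K9 product captured on neutravidin plate; 0% = median of DMSO wells and 100% = 0.3 times that DMSO median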
Rev-erbA mod – Rev-erb alpha (human) modulation | 370,000 tested, 0.79% active | activity, % at 10 µM | AID 1259318 | P20393 | Rev-erbα–FITC-DNA binding, fluorescence polarization, 90 min;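 active = activity above about 14%, limit read from the data; passing the limit was not always enough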;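 note: 0% = DMSO wells with 35 nM protein and 100% = DMSO wells with 750 nM protein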
PP5 inh – blocks human protein phosphatase 5 activity | purified PP5c, OMFP substrate fluorescence | 320,000 tested, 0.18% active | P53041 | AID 1987 | inhibition, % at 6.7 µM;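 active = inhibition above the campaign's mean inhibition across all tested compounds plus 3 SD, cut at about 9.5% in these data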;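 note: 0% = DMSO only and 100% = 100 µM cantharidin control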
Target sequence (P53041 whole entry, looked up): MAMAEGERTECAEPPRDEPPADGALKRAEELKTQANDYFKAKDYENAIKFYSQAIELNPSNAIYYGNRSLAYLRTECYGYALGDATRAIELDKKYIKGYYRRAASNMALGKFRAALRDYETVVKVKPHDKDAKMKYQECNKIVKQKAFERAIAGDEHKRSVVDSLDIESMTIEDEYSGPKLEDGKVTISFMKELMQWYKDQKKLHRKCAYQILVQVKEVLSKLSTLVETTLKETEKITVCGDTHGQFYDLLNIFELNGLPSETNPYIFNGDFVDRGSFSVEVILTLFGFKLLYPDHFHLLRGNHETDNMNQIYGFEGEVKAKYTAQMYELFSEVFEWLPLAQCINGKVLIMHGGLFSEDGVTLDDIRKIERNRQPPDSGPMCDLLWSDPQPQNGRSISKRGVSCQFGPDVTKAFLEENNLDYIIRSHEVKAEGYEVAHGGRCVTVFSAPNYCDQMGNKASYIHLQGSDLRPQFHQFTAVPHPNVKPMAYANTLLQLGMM
proKLK7 act – activators of human kallikrein-7 zymogen. P49862. purified proKLK7, EDANS-DABCYL substrate fluorescence; 100% is mature enzyme control, 0% vehicle. activation, % at 7 µM. 370,000 tested, 0.9% active;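 active = activation above the mean of all tested compounds plus 3 SD, computed per campaign excluding outliers beyond control limits, cut at about 13% in these data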
PP1 inh – counter-screen for PP5 inhibitors: inhibitors of human PP1-alpha. P62136. purified PP1alpha, OMFP fluorescence. inhibition, % at 6.7 µM. 320,000 tested, 0.9% active;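 active = inhibition above the mean inhibition of all tested compounds plus 3 SD, computed separately for each screening campaign, cut at about 15% in these data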
PG9 bind confirm – confirmation of small molecules binding HIV-1 gp120 antibody PG9. TR-FRET PG9 antibody binding, biochemical. AID 651571. shares compounds with PG9 binder. inhibition, % at 6.7 µM. 1,500 tested, 90% active; in the data active = inhibition above about 9%
PGV04 Ab binding – counter-screen for PG9 binders: binding control antibody PGV04; 1,500 tested, 95% active; inhibition, % at 6.7 µM; TR-FRET PGV04 antibody-gp120 binding, biochemical; shares compounds with PG9 binder; AID 651604; in the data active = inhibition above about 9.5%
NR1D1 mod conf – confirmation of modulators of human Rev-erb alpha DNA binding | shares compounds with Rev-erbA mod | Rev-erb alpha FITC-DNA binding, fluorescence polarization, 90 min | activation, % at 25 µM | 3,000 tested, 61% active | AID 1259319;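 active = activation at or above a set limit, or at least 3 SD above the negative control mean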;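 note: 0% = 35 nM protein with DMSO and 100% = 750 nM protein high control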
RORg counter – RORgamma DNA-binding activity, dose-response counter-screen | shares compounds with Rev-erbA mod | purified RORgamma protein-FITC-DNA binding, fluorescence polarization | IC50, µM | 910 tested, 8% active | AID 1259320;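 active = Compounds whose fitted half-maximal concentration for disrupting protein-DNA binding is below 10 micromolar; the record names Rev-erb in its text, so the target is in doubt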
* = called active by the depositor; i = inactive; ? = inconclusive; · = no result shown.

SMILES	PG9 binder	GASC-1 inh	Rev-erbA mod	PP5 inh	proKLK7 act	PP1 inh	PG9 bind confirm	PGV04 Ab binding	NR1D1 mod conf	others
C[C@H]1[C@@H](OC(=O)Nc2cccc(Cl)c2)CC[C@@]23CCCN2C(=O)CCC[C@@H]13	·	·	-3.8	·	·	·	·	·	·
Cc1nc2ccc3nc(NC(=O)c4ccc5c(c4)OCCO5)sc3c2s1	35.4*	12.2	77.9*	-2.2	-1.0	10.1	27.0*	56.1*	39.2*	RORg counter=>40
COc1ccc(-c2n[nH]c(C)c2-c2ccc(Cl)cc2)c(O)c1	-0.9	-11.5	3.9	8.5	-0.1	-1.4	·	·	·
COc1ccc(OC)c(Nc2nc(-c3ccccc3O)nc3ccccc23)c1	50.0*	-21.3	326.9*	1.6	-0.7	-0.9	50.8*	74.9*	224.0*	RORg counter=>40
COC(=O)[C@H]1C[C@@]2(Oc3ccc(Br)cc3)c3ccccc3N(C(=O)OC(C)(C)C)[C@H]2N1C(=O)OC(C)(C)C	·	·	2.0	·	-0.5	·	·	·	·
COc1ccc2nc(SCC(=O)NC3CCCC3)c(C)cc2c1	33.9*	-9.4	28.7*	1.2	-0.1	4.3	26.1*	33.0*	32.3*	RORg counter=>40
O=C(C1CCN(c2ncnc3c2sc2cccc(F)c23)CC1)N1CCN(Cc2ccccc2)CC1	·	·	4.8	·	-2.4	·	·	·	·
O=c1c2ccccc2[nH]c(=S)n1Cc1ccc2c(c1)OCO2	8.6*	-1.4	37.7*	-1.2	-0.2	-3.2	12.2*	21.8*	47.5*	RORg counter=>40
COc1ccc2nc(SC)c(C#N)cc2c1	12.6*	-2.2	42.3*	1.5	0.2	0.1	26.4*	58.4*	47.4*	RORg counter=>40
COCc1cc(C)nc(Nc2ccc(C)c(C)c2)c1C#N	30.7*	1.1	24.9*	2.2	-0.4	0.8	29.4*	46.1*	11.4
O=C(CCSc1nnc2ccc3ccccc3n12)Nc1ccc(F)cc1	23.0*	-0.5	43.7*	-0.8	-1.0	-3.0	7.2	21.1*	21.7*
C/C(N)=C(/C#N)C(=O)CSc1nc2ccccc2c(=O)n1-c1ccc(C)c(Cl)c1	44.6*	-1.6	78.0*	3.9	0.0	0.7	39.1*	56.3*	31.2*	RORg counter=i
CCOC(=O)c1ccc(CNCc2ccc(Br)cc2)cc1	1.6	4.0	-0.4	-1.3	-0.6	1.9	·	·	·
CCOc1ccc(N2C(=O)c3cccnc3C2Nc2ccc(Cl)cc2)cc1 (stereo not drawn)	1.3	13.7	10.7	3.4	0.4	4.6	·	·	·
C[C@H]1[C@@H](OC(=O)N2CCCC2)CC[C@@]23CCCN2C(=O)CCC[C@@H]13	·	·	0.1	·	·	·	·	·	·
CC(C)(C)N(Cc1ccccc1)C(=O)COC(=O)Cn1[nH]c(=O)c2ccccc2c1=O	-0.3	·	2.0	·	-0.2	·	·	·	·
O=C(NC1CCCC1)c1ccc2c(c1)N(Cc1ccc(F)cc1)CCS2	-1.4	-6.2	-5.5	4.5	-34.4	5.4	·	·	·
COc1cc(NCCCCCCCN)c2ncccc2c1	·	9.6	·	4.1	·	1.0	·	·	·
COc1ccc(CNC(=O)COC(=O)c2cc(C)nc3ccccc23)cc1	-2.0	6.2	1.0	·	-0.2	·	·	·	·
CCCCC1=CC2=C(c3ccco3)C(=O)C(C)(OC(=O)c3ccc(OC)cc3)C(=O)C2=CN1Cc1ccc(OC)cc1 (stereo not drawn)	·	-8.1	·	·	·	·	·	·	·
Cc1nn(-c2ccccc2)c2sc(C(=O)NCCc3ccc(Cl)cc3)cc12	·	·	-2.6	·	-0.1	·	·	·	·
COC(=O)C1=C(C)N(C)C(=NCC2CC2)NC1c1ccccc1 (stereo not drawn)	0.1	·	-0.7	·	-0.4	·	·	·	·
CCOC(=O)CC[C@@H]1CC[C@]2(CCCN(C(=O)c3ccccc3)C2)O1	·	·	2.0	·	-0.1	·	·	·	·
O=C(Nc1ccon1)c1sc2cc(F)ccc2c1Cl	15.0*	·	34.0*	0.4	-0.2	1.6	23.8*	45.8*	22.1*
COc1ccc2c(c1)oc(=O)c1c3ccccc3[nH]c21	13.2*	-1.5	75.5*	·	-0.7	·	8.9*	20.9*	62.0*	RORg counter=>40
SMILES	PG9 binder	GASC-1 inh	Rev-erbA mod	PP5 inh	proKLK7 act	PP1 inh	PG9 bind confirm	PGV04 Ab binding	NR1D1 mod conf	others
COc1ccc(-c2nn(C)c3sc(C(=O)NCc4ccco4)cc23)cc1OC	10.4*	-2.0	58.3*	2.6	-1.9	10.0	12.9*	18.5*	51.7*	RORg counter=i
Cc1cc(C)cc(NC(=O)CCc2nc3sc4c(c3c(=O)[nH]2)CCCC4)c1	10.9*	-9.8	29.5*	0.0	-1.2	4.6	16.8*	23.2*	7.6
COc1ccc2nc(C)[nH]c(=O)c2c1	0.5	-6.3	-4.0	2.5	0.2	0.7	·	·	·
COc1ccc(Nc2nccc(-c3cccc(N)c3)n2)cc1	-1.1	-1.0	4.0	2.2	0.2	-1.2	·	·	·
CCOC(=O)c1nn(-c2ccc(Cl)cc2)c2nc(CC)c(C#N)c(=O)n12	16.4*	-5.7	33.2*	3.6	10.8	-1.8	20.5*	25.0*	6.2
COc1ccccc1CNc1ncnc2cc(Cl)ccc12	89.7*	-1.2	179.7*	·	-0.3	·	91.1*	92.9*	137.2*	RORg counter=i
CCc1ccccc1NC(=O)c1nnn(CC(=O)Nc2cccc(C)c2C)c1N	41.4*	4.0	34.9*	-1.9	0.4	2.5	41.2*	48.1*	42.2*
C[C@@H]1C=CCCO[C@]12C(=O)N(CC1CC1)c1ccccc12	-1.0	·	0.6	·	0.1	·	·	·	·
CCc1ccc2[nH]c3nc(C)cc(C)c3c(=O)c2c1	25.3*	-1.3	29.7*	-1.2	4.7	-1.1	15.7*	23.4*	24.9*
COc1cccc(CNC(=O)CCCn2c(=S)[nH]c3cc4c(cc3c2=O)OCO4)c1	27.6*	-1.9	86.0*	0.9	0.6	1.3	15.2*	22.8*	57.2*	RORg counter=>40
Cc1cc2c(C)nc(N/N=C/c3ccc(F)cc3)nc2o1	-2.7	0.7	-2.8	0.1	1.0	-4.7	·	·	·
Cn1cc(C2NC(=O)c3ccccc3N2)c2ccccc21 (stereo not drawn)	20.3*	·	24.8*	·	0.5	·	9.9*	21.6*	17.8*
CCOC(=O)c1cc2c(=O)n3ccccc3nc2n(CCOC)c1=NC(=O)C(C)(C)C	0.5	-0.7	5.5	1.8	12.5	-1.2	·	·	·
CCc1ccc2c(c1)cc(CN(C(=S)Nc1ccccc1C)C1CC1)c1nnnn12	5.5	-0.3	4.6	0.0	-0.1	-0.9	·	·	·

Screening results (PubChem)
